# PubChem BioAssay (NCI)
# Where “and” joins values, the source holds several entries; their conditions need not be identical. Identical values can stand only once. The panel holds about 83,000 compounds, 20% with a hit somewhere; the sample as a whole holds those more often.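 How to read the values: 0–100, growth inhibition (40 = 60% inhibited); 0, no net growth; -100 to 0, cell death (-40 = 40% of starting cells died; -100 = all dead).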 Values without a mark were called inactive. Calls of active or inactive are those of the source. The calls were made as follows: active = growth percent below 10; inactive = the rest.
# Test system: MDA-MB-468 breast
# Test: NCI-60 one-dose screen, 48 h (100 = growth as untreated, 0 = no growth, -100 = all killed)
# Conditions: 10 µM unless noted
row,SMILES,growth
1,CC(C)c1cccc(C(C)C)c1O,101% and 94.3%
2,O=[N+]([O-])c1ccc2cnn(CSP(=S)(c3ccccc3)c3ccccc3)c2c1,43.1%
3,C/C(=C\c1ccn(-c2ccc(N)c(F)c2)n1)[C@@H]1C[C@@H]2O[C@]2(C)CCC[C@H](C)[C@H](O)[C@@H](C)C(=O)C(C)(C)[C@@H](O)CC(=O)O1,10.5%
4,CC(C)OC(=S)[S-].[Au+].c1ccc([PH+](c2ccccc2)c2ccccc2)cc1,-32.3% (active)
5,COc1ccc(N(CC(=O)NCCC[Te]c2ccccc2)C(=O)CNC(=O)OC(C)(C)C)cc1,92.6%
6,C#Cc1cccc(Nc2nc(Cl)nc3cc(NC(=O)CF)ccc23)c1,61.5%
7,O=Cc1cn(Cc2ccc(Cl)cc2)c2ccccc12,-45% (active)
8,[Cl][Hg][n]1c(-c2ccco2)nc2ccccc21,94.4%
9,CC(C)=CCc1c(O)c(C(=O)CC(C)C)c(O)c2c(-c3ccccc3)cc(=O)oc12,23.1%
10,COc1ccc(/C=C\c2cc(OC)c(OC)c(OC)c2)cc1NS(=O)(=O)c1ccc(Cl)cc1,42.2%
11,CCOC(=O)c1cnc(SCc2ccc(Cl)c(Cl)c2)nc1N1CC1,-3.19% (active)
12,CC1(C)S[C@H]2CC[C@H]3OC(=O)[C@@H]1N23,95.7%
13,C=CC1=C[C@@H]2[C@@H]3O[C@]4(CC[C@H](O4)[C@@H](C)C[C@@H](O)C3=O)C[C@H](O)C3=NCC[C@@]32CC1,-56% (active)
14,N#CC1=C(N)Oc2cc3c(cc2C1c1cccs1)OCO3 (stereo unspecified),6.33% (active)
15,C[C@]12C[C@H](c3ccoc3)OC(=O)[C@H]1CC[C@@]1(C)[C@@H]2[C@H]2C=C[C@]1(O)C(=O)O2,105%
16,N#CCC(=O)c1ccccc1,6.35% (active)
17,COc1cc(/C=C\c2cc(OC)c(OC)c(OC)c2)cc(N/C=C\C(=O)c2cc(OC)c(OC)c(OC)c2)c1OC,-10.6% (active)
18,COC(=O)C12C3C4C1C1C2C3C41NC(=O)c1csc([C@@H](C[C@H](C(C)C)N(C)C(=O)[C@@H](NC(=O)[C@H]2CCCCN2C)C2CC2)OC(C)=O)n1 (stereo partly specified),29.6%
19,CC[CH2][Sn]([Cl])([Cl])[CH2]CC.Oc1ccccc1C=NCCN=Cc1ccccc1O,-59.7% (active) and -33.9% (active)
20,O=C(O)c1nn(Cc2ccc(Cl)cc2)c2ccccc12,105%
21,COc1ccc(NC([Se])=NC23CC4CC(CC(C4)C2)C3)cc1,-15.6% (active)
22,NC(=O)SCC(=O)Nc1ccc([As](=O)(O)O)cc1,87.2%
23,CCN(CC)c1ccc2c(c1)OC(N)=C(C#N)C2c1cc(OC)c2c(c1)OCO2 (stereo unspecified),-9.24% (active)
24,CCCCOC(N)=O,101%
25,CCC[CH2][Sn]1([CH2]CCC)[O]C(=O)c2cccc([N+](=O)[O-])c2C(=O)[O]1,-79.4% (active)
26,COC(=O)[C@@]1(O)C[C@H]2O[C@]1(C)n1c3ccccc3c3c4c(c5c6ccccc6n2c5c31)C(=O)NC4,-72.4% (active)
